# HTT aggregate = qHTS Multiplex Assay to Identify Dual Action Probes in a Cell Model of Huntington: Aggregate Formation (GFP); PC12 HttQ103-GFP aggregates, Acumen cytometry, 40 h; Potency, µM (series often up to 46.1 µM), inactives show at the top dose activity change, negative = inhibition, hits mostly inhibitors; 1.1% of 220,000 active; AID 1688, 2009; note: % is set by controls: 0 for no effect and ±100 for the full control effect; nearly all actives have a fitted effect of over 60% in size
#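 Huntingtin Q103 exon 1–GFP aggregates in induced PC12 cells (100 nM tebufenozide) were quantified by cytometry from lysates, with compounds dosed in titration.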
# Tau fibril FP = qHTS for Inhibitors of Tau Fibril Formation, Fluorescence Polarization; Microtubule-associated protein tau (Homo sapiens), P10636; K18 P301L tau heparin fibrillization, Alexa594 FP, 6 h; Potency, µM (doses to about 57.7 µM), without a hit: top-dose activity, negative = inhibition, most hits filed as inhibitors; 0.39% of 280,000 active; note: % is set by controls: 0 for no effect and ±100 for the full control effect; nearly all actives have a fitted effect of over 55% in size
# Target sequence (P10636 561-689 P618L limits assumed): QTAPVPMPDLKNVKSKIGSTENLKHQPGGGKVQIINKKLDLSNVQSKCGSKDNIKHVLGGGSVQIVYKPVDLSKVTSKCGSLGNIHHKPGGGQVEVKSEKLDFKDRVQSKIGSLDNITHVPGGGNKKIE
#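 FP of Alexa 594-tau after heparin (20 uM) induction. Substrate: human K18 P301L, 15 uM unlabeled, 0.24 uM labeled. Buffer 100 mM sodium acetate pH 7. 6 hr, 37 C.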
# HTT cytoprotect = qHTS Multiplex Assay to Identify Dual Action Probes in a Cell Model of Huntington: Cytoprotection (ATP); 0.14% of 230,000 active; Potency, µM (doses to about 56.4 µM), inactives show cytoprotection (ATP increase), actives largely listed as activators; PC12 HTT-Q103 induced, cytoprotection, ATP luminescence, 40 h; note: % of control where 0% means no effect; nearly all actives have a fitted effect of over 45% in size
#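 Huntington model: PC12 line, ecdysone-inducible HTTQ103 exon1–GFP, tebufenozide 100 nM. Test articles in a dose series. Endpoint luminescence from cellular ATP.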
# Tau ThT inhib = qHTS for Inhibitors of Tau Fibril Formation, Thioflavin T Binding | Potency, µM (series often up to 57.4 µM), without a hit: at the top dose activity, negative = inhibition, most hits filed as inhibitors | recombinant tau K18 P301L, heparin-induced fibrillization, ThT fluorescence | 2.1% of 270,000 active | Microtubule-associated protein tau (Homo sapiens), P10636; note: % is set by controls: 0 for no effect and ±100 for the full control effect; nearly all actives have a fitted effect of over 55% in size
#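 Aggregation was driven by heparin (20 uM final) acting on recombinant tau […] bearing P301L in 100 mM sodium acetate pH 7; fibrils were detected with Thioflavin T.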
# Tau fluor cs = Counterscreen qHTS for Inhibitors of Tau Fibril Formation, Fluorescence Polarization | tau K18 P301L (four-repeat tau fragment) Alexa594 fluorescence, heparin fibrillization | Potency, µM (titrated, usually from 57.7 µM), for the others: at the highest dose activity change, negative = decrease | 0.93% of 280,000 active; note: % is set by controls: 0 for no effect and ±100 for the full control effect; nearly all actives have a fitted effect of over 55% in size
#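 Human K18 P301L tau (15 uM unlabeled plus 0.24 uM Alexa 594-labeled, final) in 100 mM sodium acetate pH 7 was mixed with compound and 20 uM heparin and incubated 6 hr at 37 C.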
# Numbers without * were called inactive; u = inconclusive; x = not tested or not shown; [ ] = dose if it differs, or a comment. Sampled rows, rich in hits. Any-hit rate of the full collection: about 3.7%. Calls come from the whole dose curve; as a rule, active = well fitted curve in the direction sought with a large enough effect; inconclusive = small, poorly fitted or top-dose-only effect, or another doubt; inactive = no such curve, though single readings can be large; an effect the other way counts as inactive or inconclusive. Potency is the fitted concentration of half-maximal effect.
SMILES,HTT aggregate,Tau fibril FP,HTT cytoprotect,Tau ThT inhib,Tau fluor cs
O=C(O)/C=C\C(=O)Nc1ncn[nH]1,x,x,-2%[10 µM],x,x
Cc1cc(C(=O)Nc2sc(C)c(C)c2C#N)no1,8%,1%,4%[1.9 µM],u,-7%
O=C(Oc1csc(=S)n1C(=O)c1ccccc1)c1ccccc1,-10%,-16%,-8%,11µM*,-25%
CO[C@H]1C=CO[C@@]2(C)Oc3c(C)c(O)c4c(O)c(c(C=NN5CCN(C6CCCC6)CC5)c(O)c4c3C2=O)NC(=O)C(C)=CC=C[C@H](C)[C@H](O)[C@@H](C)[C@@H](O)[C@@H](C)[C@H](OC(C)=O)[C@@H]1C,x,-16%,x,18µM*,-26%
CC1CCC(C(C)C)C(OC(=O)Cn2c(-c3ccccc3)[n+](C)c3ccccc32)C1 (stereo unspecified),11µM*,-14%,-49%[10 µM],-8%,5%
CC(C)Nc1nnc(SCC(=O)c2c(N)n(Cc3ccccc3)c(=O)n(C)c2=O)s1,0.11µM*,2%,-17%,-11%,-13%
CC(C)CN=Cc1c(O)c([N+](=O)[O-])cc2oc3c(c12)CCCC3,-8%,u,-16%[1.9 µM],4.5µM*,u
CC(=O)N1CCN(c2ccc(NC(=O)c3ccc(C)cc3)cc2)CC1,12%,-1%,9%,u,-17%
CC(=O)NC1=C(N(C)C2CCS(=O)(=O)C2)C(=O)c2ccccc2C1=O (stereo unspecified),13µM*,u,x,25µM*,-22%
COc1cc([N+](=O)[O-])cc(/C=N/NC(=O)C(C)Nc2ccccc2C)c1O (stereo unspecified),13µM*,2%,-7%[10 µM],u,-17%
CCOC(=O)c1cccc(NC(=O)c2ncoc2-c2ccco2)c1,x,0%,x,1%,-11%
COc1cc(/C=C2\CC/C(=C\c3ccc(OCCO)c(OC)c3)C2=O)ccc1OCCO,-10%[9.22 µM],u,-7%[10 µM],14µM*,-27%
c1ccc2oc(C3=NNC(=NC4CC4)SC3)cc2c1,15%,-7%,-21%[10 µM],14µM*,-23%
Clc1nc(NCCc2ccccc2)c2ncn(-c3ccccc3)c2n1,x,x,-8%[10 µM],x,x
Cc1ccc(/C=C2\SC(=S)N(Cc3ccccc3)C2=O)o1,16%,u,-11%,16µM*,u
CC1(C(=O)NC(=S)NNC(=O)c2ccncc2)CCCCC1,15%,-1%,15%[1.9 µM],2%,-1%
CCCCC#Cc1nc(N)c2ncn([C@@H]3O[C@@H](C(=O)NCC)[C@H](O)[C@@H]3O)c2n1,x,x,-16%[1.9 µM],x,x
O=C1C(c2ccncc2)N(CCC2=CCCCC2)C(=O)CN1C1CCCCC1 (stereo unspecified),12%,u,-25%,7.9µM*,u
C/C(=N\NC(=O)CSCc1ccc([N+](=O)[O-])cc1)c1ccccc1O,10µM*,0%,x,u,-24%
CC(=O)c1ccc(NC(=O)c2ccc3nc(-c4ccco4)c(-c4ccco4)nc3c2)cc1,17%,-14%,-25%,13µM*,u
O=C1CC(NC(=O)C(F)(F)F)c2cc3c(cc21)OCO3 (stereo unspecified),-3%,1%,-1%[10 µM],2%,8%
CN1CCN(c2ccnc(-c3ccoc3)n2)CC1,x,x,10%,x,x
COc1ccc(C2C(C(=O)OC(C)C)=C(C)N=c3s/c(=C\c4cccs4)c(=O)n32)cc1 (stereo unspecified),5%,-10%,-14%,u,-20%
Cc1ccc(O)c(N=Nc2ccccc2)n1,x,8%,-33%,18µM*,-14%
CCCOc1ccc(CNC(=O)CN2C(=O)c3cccnc3Oc3ccc(C)cc32)cc1,x,3%,x,7%,-7%
SMILES,HTT aggregate,Tau fibril FP,HTT cytoprotect,Tau ThT inhib,Tau fluor cs
CC(=O)OC[C@@H]1O[C@H](C/C=N\O[C@@H](C)c2cn([C@H](CO)Cc3ccccc3)nn2)C=C[C@@H]1OC(C)=O,x,5%[11.6 µM],-10%[10 µM],-5%[11.5 µM],-1%[11.6 µM]
COC(=O)CCCNC(=O)c1ccc2[nH]c(C)c(C)c2c1,1.3µM*,11%,-11%,u,-7%
Cc1ccc(CNS(=O)(=O)c2cc(C(=O)Nc3cccc(C(F)(F)F)c3)ccc2F)cc1,x,14µM*,x,22%,u
COc1cc(/C=C\C(=O)N2CCCCC2=O)cc(OC)c1OC,x,x,-80%,x,x
CN(C)CCCNc1cc(C(C)(C)C)nc2c(-c3ccc(Cl)cc3)cnn12,-19%[9.22 µM],10%,-23%[10 µM],u,16µM*[quencher]
COc1ccc(CCN2C(=O)CC(NNc3ccc([N+](=O)[O-])cc3)C2=O)cc1OC (stereo unspecified),-3%,-7%,-38%,11µM*,u
O=C(CSC1=N/C(=C/c2ccco2)C(=O)N1c1ccc(OC(F)F)cc1)NC1CCS(=O)(=O)C1 (stereo unspecified),u,u,3%[10 µM],28µM*,-25%
O=C(NCCO)Nc1ccc2nc(-c3ccco3)c(-c3ccco3)nc2c1,x,6%,x,5%,9%
CCCCOc1ccc(S(=O)(=O)Nc2ccc(NC(C)=O)cc2)cc1,-5%,9%,26%[10 µM],-6%,-20%
O=C(CCOc1ccccc1)N(Cc1cccnc1)c1nc2c(F)cc(F)cc2s1,x,-14%,x,-20%,-20%
C=CC[n+]1c(-c2ccc(OC)cc2)csc1NNC(=O)Nc1ccccc1,10µM*,1%,28%,u,u
CC(C)c1ccc(-c2nc(N3CCCCC3)[nH]c(=O)c2C#N)cc1,-2%,2%,6%[10 µM],2%,5%
CN=C(N)/N=C(\N)Nc1cc2ccccc2c2ccccc12,x,x,2%[10 µM],x,x
COC(=O)N/N=C/c1cc(Br)ccc1O,-22%,7%,u,u,0%
O=C(C[n+]1ccc(C(=O)N/N=C/c2ccc(O)cc2)cc1)c1ccccc1,-1%,-16%,6%,8.9µM*,u
Cc1nc2ncccn2c1-c1csc(Nc2ccc(O)cc2)n1,-8%[9.22 µM],7%,-62%[10 µM],10µM*,u
C[C@H](CN(C)C)C(=O)c1ccccc1C(=O)O,x,x,20%[10 µM],x,x
COc1ccc(OC)c(C2CC(=O)N(c3cccc(C)c3)C3=C2C(=O)OC3)c1 (stereo unspecified),x,-2%,x,-6%,-11%
O=C(O)C/C(=C\c1ccccc1)C(=O)O,x,x,2%[10 µM],x,x
